Source: PubChem
A selection: hits, their analogues and other compounds. The true share with any hit is near 7.3%.
IP6K1 inhibitor: Primary qHTS assay for small molecule inhibitors of Inositol hexaphosphate kinase 1 (IP6K1). Inositol hexakisphosphate kinase 1 (Homo sapiens), Q92551. actives 0.81% (n = 140,000). activity change, % (series mostly up to about 58 µM). IP6K1 kinase, ADP-Glo luminescence, 2 h; hits give low values; in the data active means activity change below about -25%; further: on the % scale 0 is the no-effect control and ±100 the full control effect
Target sequence (Q92551 whole entry, looked up): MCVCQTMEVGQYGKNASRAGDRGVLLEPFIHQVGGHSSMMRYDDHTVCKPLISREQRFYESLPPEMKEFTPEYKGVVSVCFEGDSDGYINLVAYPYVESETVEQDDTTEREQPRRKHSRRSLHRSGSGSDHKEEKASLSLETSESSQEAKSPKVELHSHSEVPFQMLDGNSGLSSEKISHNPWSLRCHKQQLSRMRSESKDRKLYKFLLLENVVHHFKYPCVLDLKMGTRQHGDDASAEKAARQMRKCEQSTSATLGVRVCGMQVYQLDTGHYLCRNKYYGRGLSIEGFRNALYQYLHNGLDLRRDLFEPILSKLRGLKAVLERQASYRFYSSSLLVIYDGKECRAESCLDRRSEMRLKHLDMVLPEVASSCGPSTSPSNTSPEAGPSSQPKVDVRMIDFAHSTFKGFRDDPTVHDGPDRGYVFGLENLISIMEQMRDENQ
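ADP-Glo luminescence measures ADP made by human IP6K1 during a 2 h RT reaction with ATP/IP6 (mix at 1.3 mM/130 uM); top library doses 57.5 and 19.1 uM final.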
HEK cytotox: Cytotoxic Profiling in HEK 293 Cell Line of Diverse Libraries Using Quantitative High-Throughput Screening | Potency, µM (titrated, usually from 115 µM), inactives show top-dose activity change, negative = cytotoxicity, most hits filed as inhibitors | AID 1345083, 2018 | HEK 293 viability, ATP luminescence (CellTiter-Glo), 48-72 h | actives 6.6% (n = 94,000); further: potency means the concentration at half of the fitted maximal effect; on the % scale 0 is the no-effect control and ±100 the full control effect; nearly all actives have a fitted effect of over 60% in size
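Cytotoxicity was scored by loss of ATP-coupled luminescence (CellTiter-Glo) in HEK 293 cells. Compound treatment ran 48 or 72 hr at 37 degree Celsius, 5% CO2, 95% humidity.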
HEK293 viab: GF-AFC viability counterscreen for inhibitors of alpha-synuclein gene (SNCA) expression | HEK-293-SNCA-luc viability, GF-AFC fluorescence, 24 h | Potency, µM (titrated, usually from 57.1 µM), inactives show top-dose activity change, negative = cytotoxicity, actives largely listed as cytotoxic | actives 0.12% (n = 150,000);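 further: potency means the concentration at half of the fitted maximal effect; 0% = DMSO-treated cells and -100% = medium-only wells without cells; nearly all actives have a fitted effect of over 30% in size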
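HEK-293-SNCA-luc cells (1500/well) plated 24 h, then exposed 24 h to a dilution series; GF-AFC added 30 min at 37C, fluorescence 405/540 nm; normalised to medium-only and DMSO wells, Hill fit.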
NIH3T3 tox: Cytotoxic Profiling in NIH 3T3 Cell Line of Diverse Libraries Using Quantitative High-Throughput Screening. actives 4.3% (n = 94,000). NIH 3T3 viability, CellTiter-Glo ATP luminescence, 48-72 h. Potency, µM (top dose mostly 96.7 µM), for the others: at the top dose activity change, negative = cytotoxicity, usual class: inhibitors; further: potency means the concentration at half of the fitted maximal effect; on the % scale 0 is the no-effect control and ±100 the full control effect; nearly all actives have a fitted effect of over 55% in size
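Cytotoxicity is measured as loss of cellular ATP: NIH 3T3 cells (400/well) are exposed to compound for 48 or 72 hr at 37 °C, then CellTiter-Glo luminescence is imaged after 10 min at room temperature.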
FLuc inh-1: Firefly luciferase inhibition profiling of diverse chemical library using quantitative high-throughput screening. Luciferin 4-monooxygenase (Photinus pyralis), P08659. Potency, µM (highest dose often 115 µM), most hits filed as inhibitors. actives 2.5% (n = 76,000). purified P. pyralis luciferase, luminescence, biochemical. AID 1347043, 2019; further: potency means the concentration at half of the fitted maximal effect; on the % scale 0 is the no-effect control and ±100 the full control effect; nearly all actives have a fitted effect of over 65% in size
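Purified P. pyralis luciferase (10nM final) in 50mM Tris acetate pH 7.5, 10mM Mg acetate, 0.01% Tween-20, 0.05% BSA with 10uM D-luciferin and 10uM ATP. Compounds titrated qHTS. Luminescence imaged on CCD.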
SNCA expr inh: Primary qHTS assay for inhibitors of alpha-synuclein gene (SNCA) expression; HEK-293 SNCA-luciferase knock-in, luminescence, 24 h; Potency, µM (doses to about 57.2 µM), for the others: at the top dose activity change, negative = inhibition, usual class: inhibitors; actives 0.17% (n = 140,000);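 further: potency means the concentration at half of the fitted maximal effect; plate controls were DMSO cells for no effect and cell-free wells for full effect; nearly all actives have a fitted effect of over 45% in size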
FLuc SDR -ATP: Firefly luciferase (FLuc-C-HiBiT) SDR gain of signal screen - without ATP; shares compounds with FLuc inh-1; Purified FLuc-C-HiBiT, Nano-Glo HiBiT luminescence, no ATP; Potency, µM (highest dose often 32.7 µM), inactives show at the top dose activation (signal gain), actives largely listed as activators; actives 7.8% (n = 1,300); AID 1963318, 2024; further: potency means the concentration at half of the fitted maximal effect; nearly all actives have a fitted effect of over 55% in size
FLuc SDR ATP: Firefly luciferase (FLuc-C-HiBiT) SDR gain of signal screen - plus ATP; Potency, µM (top dose mostly 32.7 µM), for inactives: at the highest dose activation (gain of signal), usual class: activators; purified FLuc-C-HiBiT + ATP, HiBiT complementation luminescence; actives 8.7% (n = 1,300); shares compounds with FLuc inh-1;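 further: signal reports ligand binding via conformational change of the enzyme rather than luciferase catalysis; potency means the concentration at half of the fitted maximal effect; % of control where 0% means no effect; nearly all actives have a fitted effect of over 55% in size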
FLuc inh-2: Firefly luciferase (FLuc-C-HiBiT) enzymatic inhibition screen - Functional assay. Potency, µM (highest dose often 32.7 µM), without a hit: at the top dose activity change, negative = inhibition, hits mostly inhibitors. AID 1963320, 2024. actives 42% (n = 1,300). purified FLuc-C-HiBiT enzyme, luciferin luminescence. shares compounds with FLuc inh-1; further: potency means the concentration at half of the fitted maximal effect; on the % scale 0 is the no-effect control and ±100 the full control effect; nearly all actives have a fitted effect of over 70% in size
* marks the source's active call; other numbers are inactive results; i = inactive; u = inconclusive; x = not tested or not shown; [ ] = remark or other dose. Unless noted, the call rests on the fitted dose curve; in most records, active means well fitted curve in the direction sought with a large enough effect; inconclusive means small, poorly fitted or top-dose-only effect, or another doubt; inactive means no such curve, though single readings can be large; an effect the other way counts as inactive or inconclusive.

SMILES	IP6K1 inhibitor	HEK cytotox	HEK293 viab	NIH3T3 tox	FLuc inh-1	SNCA expr inh	FLuc SDR -ATP	FLuc SDR ATP	FLuc inh-2
COc1cc(-c2nc3ccccc3s2)ccc1O	x	x	x	x	x	x	24%	17%	11µM*
O=C(c1cc(-c2ccc(F)cc2)nc2ccccc12)N1CCC(Cc2nncn2CC2CC2)CC1	1	45µM*	-14%	u	13µM*	15%	u	21%	8.8µM*
CC(=O)N1CCN(c2nccc(Nc3ccccc3Cl)n2)CC1	16	-19%[172 µM]	-6%[87.6 µM]	-28%[138 µM]	x	204%[87.6 µM]	x	x	x
COc1ccccc1CCN1CCCC(CN(C)C(=O)C(=O)c2cccn2C)C1 (centres undefined)	1	-22%	-8%	u	i	u	x	x	x
CN1CCC(C(=O)N2Cc3ccccc3CC3(CCCN(Cc4cccnc4)C3)C2)CC1 (centres undefined)	0	-6%	-8%	i	x	-10%	x	x	x
CSc1ccc(NC(=O)c2ccc3c(c2)N(C)C2CCCCCN2C3=O)cc1 (centres undefined)	-10	u	-15%[12.5 µM]	u	u	-8%	x	x	x
Cc1ccc2nc(-c3ccc(NC(=O)COc4ccc(Br)cc4Br)cc3)sc2c1	-4	x	10%	x	x	-64%	u	u	3.5µM*
O=C(NCc1ccnc2[nH]ccc12)c1ccccc1Cl	10	-14%[172 µM]	3%[87.6 µM]	-9%[138 µM]	i	8%[87.6 µM]	x	x	x
COc1ccc(-c2nc3ccccc3s2)cc1NC(=O)c1ccccc1OC	0	x	7%	x	x	110%	18%	10%	u
CCOC(=O)N1CCN(Cc2cccc(OCC(O)CN3CCOCC3)c2)CC1 (centres undefined)	9	-25%	-6%	-17%	i	-3%	x	x	x
O=C(NCCn1cccc1-c1nc(-c2ccc3c(c2)OCO3)no1)c1ccc(Cl)cc1	6	u	-28%	-26%	14µM*	79%	13%	12%	u
O=C(O)c1ccccc1-c1noc(-c2ccccc2F)n1	x	x	x	x	x	x	27%	u	u
Cc1ccc(NC(=O)C2CCN(C(=O)c3ncn4c3COC(c3ccc(F)cc3)C4)CC2)c(F)c1 (centres undefined)	0	-1%	-14%	i	13µM*	-31%	15%	u	u
Cc1ccc(C2Cn3nnc(C(=O)N4CCC(C(=O)NCCc5cccs5)CC4)c3CO2)cc1 (centres undefined)	-8	1%	10%	-10%	10µM*	151%	12%	u	u
CN(C)c1ncc2c(n1)C(C)(C(=O)Nc1ccccc1)CCC2 (centres undefined)	-3	u	-4%[87.6 µM]	u	i	-21%[87.6 µM]	x	x	x
COc1ccc(C(=O)N2CCC(Cc3nc(C(C)C)no3)CC2)cc1OC	-5	u	9%	-45%	i	0%	x	x	x
CCOc1ccc(Nc2nc(-c3c(C)nc4ccccn34)cs2)cc1	-10	x	u	x	x	-21%	x	x	x
Cc1cc(C)cc(-c2ccc(CN3CCCC3C(=O)NCc3cccc(F)c3)cc2)c1 (centres undefined)	1	u	0%	u	x	-21%	x	x	x
c1ccc(CCCc2noc(-c3ccc(NCc4ccccn4)nc3)n2)cc1	27	u	-5%	-18%	13µM*	119%	10%	8%	-10%
Cc1ccccc1CN1CCc2nc(N(C)Cc3cccnc3)[nH]c(=O)c2CC1	0	u	3%	-23%	i	3%	x	x	x
Cc1cc(C)cc(C(=O)NCCn2ccn3nc(-c4ccc(C)cc4C)cc3c2=O)c1	-1	u	-1%	u	2.8µM*	102%	22%	14%	7µM*
CN(C)c1cccc(C(=O)Nc2ccc(-c3nc4ccccc4s3)cc2)c1	11	x	-2%	x	x	-12%	30%	u	u
COc1ccccc1CNC(=O)c1oc2ccc3c(c2c1C)C(=O)CC(C)(C)O3	-6	x	-13%	x	x	130%	x	x	x
O=C(NCc1cccc(Cl)c1)C1CCN(c2nc3ncccc3o2)CC1	8	0%	5%	-7%	x	7%	x	x	x
CN(C)c1ccc(C(=O)N2CCC3(CC2)N=C(c2ccc(Br)cc2)NO3)cc1	-5	u	-9%	-17%	i	-9%	x	x	x
SMILES	IP6K1 inhibitor	HEK cytotox	HEK293 viab	NIH3T3 tox	FLuc inh-1	SNCA expr inh	FLuc SDR -ATP	FLuc SDR ATP	FLuc inh-2
O=C(O)c1ccnc(-c2ccnc(NCCCN3CCCC3=O)n2)c1	17	i	-8%	-11%	u	-17%	x	x	x
O=C1NCCCc2[nH]c(-c3cc(-c4cccc(F)c4)no3)nc21	13	-34%	2%	-29%	2.8µM*	16%	u	u	7µM*
O=C(O)c1ccc(-c2noc(-c3cccc(F)c3)n2)cc1	x	x	x	x	x	x	17%	u	5µM*
CC(CNC(=O)c1noc(-c2ccc(F)cc2)n1)c1ccccc1 (centres undefined)	-3	u	-3%	u	i	-9%	x	x	x
COc1ccc(-c2noc(Nc3ccc(OC)c(OC)c3)n2)cc1	3	28µM*	-17%	u	7.9µM*	121%	19%	12%	u
O=C(O)c1ccc(-c2noc(-c3ccccc3F)n2)cc1	x	x	x	x	x	x	u	0.25µM*	0.2µM*
O=C(O)c1cccc(-c2noc(-c3ccc(F)cc3)n2)c1	x	x	x	x	x	x	5µM*	0.0056µM*	0.0044µM*
